MEKK2wt PB1 HTS: modulators of MEK5 binding to wildtype MEKK2, primary screen, biochemical, multiplex bead flow cytometry, Alexa488-MEK5. Mitogen-activated protein kinase kinase kinase 2 (Homo sapiens), Q9Y2U5. Alexa488-MEK5 binding to MEKK2 WT; actives lie on both sides. binding response (% of control), % at 10 µM. hit rate 1.1% among 290,000. AID 1531, 2009; in the data active = binding response below about 67% or above about 130%
CHT allo act: CHT positive allosteric modulators, primary screen, cell-based, membrane potential dye, choline EC20 | B-score at 10 µM | CHT-expressing cells; stronger effect = higher value; LV-AA mutant CHT in HEK293 cells | hit rate 0.49% among 310,000 | High affinity choline transporter 1 (Homo sapiens), Q9GZV3;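 active = initial fluorescence not abnormally high and integrated response B-score, plate-corrected, over 3 SD above library mean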
CHT block: inhibitors of human choline transporter CHT; High affinity choline transporter 1 (Homo sapiens), Q9GZV3; CHT-expressing cells, membrane potential dye, choline response; stronger effect = lower value; B-score at 10 µM; hit rate 0.86% among 310,000; AID 488975, 2010;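 active = B-score over 3 SD under the library average, and starting fluorescence ratio not unusually high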;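 note: choline stimulus applied at its EC90 after an EC20 pre-addition; B-score computed on integrated fluorescence ratio after choline addition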
MEKK3 PB1 HTS: modulators of MEKK3-MEK5 PB1 binding, primary screen, biochemical, wildtype MEKK3, multiplex bead flow cytometry, Alexa488-MEK5. Mitogen-activated protein kinase kinase kinase 3 (Homo sapiens), Q99759. bead-based flow cytometry, Alexa488-MEK5 binding to MEKK3; actives lie on both sides; 0 = blocked by unlabeled MEK5, 100 = vehicle. binding response (% of control), % at 10 µM. hit rate 1.4% among 290,000. AID 1529, 2009;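 active = binding response more than 3 SD above or below the average of its plate-row segment, actives on both sides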;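 note: Alexa488 bead fluorescence after subtracting the streptavidin-only scavenger bead signal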
MEKK2 mut-MEK5: MEK5 binding signal on mutant MEKK2 PB1, primary screen, biochemical, multiplex bead flow cytometry, Alexa488-MEK5; percent response, % at 10 µM; Alexa488-MEK5 binding to MEKK2 mutant; AID 1530, 2009; hit rate 0.35% among 290,000; in the data active = percent response above about 24%, passing the limit was not always enough
SUMO Mot1 rescue: yeast Mot1-301 growth rescue at high temperature, primary screen, SUMOylation pathway inhibitor project, S. cerevisiae, ATP luminescence, 38.5C. S. cerevisiae Mot1-301 growth rescue; percent above DMSO median, 100 means doubled. growth rescue, % at 18.8 µM. hit rate 1% among 320,000. AID 2716, 2010;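 active = every valid replicate shows activation above 250% relative to neutral control wells; inactive = the rest, any valid replicate at or below 250%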;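 note: OY570 slx delta 5 strain wells were the positive control but not used for scaling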
CHT inh conf: CHT inhibitors, confirmation, cell-based, membrane potential dye, duplicate | shares compounds with CHT block | CHT-expressing cells, choline membrane potential dye; LV-to-AA substituted CHT, HEK293 cells | CHT activity remaining % of control (stronger effect = lower value), % at 10 µM | hit rate 70% among 2,400;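 active = choline transporter activity left, mean of duplicates at 10 µM, below buffer-only control mean minus 3 SD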;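 note: depolarization triggered by choline at its EC90 following an EC20 pre-addition; 0% = hemicholinium-3 full block and 100% = buffer-only control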
HEK293 MPD ctr: membrane potential effects in parental HEK293, counter-screen for CHT inhibitor project, cell-based, membrane potential dye; hit rate 4% among 2,400; shares compounds with CHT block; choline response; active = decrease or increase beyond buffer ±3SD; membrane potential ratio readout (active if shifted either direction beyond buffer ±3SD; no single direction) at 10 µM; AID 493222, 2011;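 note: parental cells lack the transporter so any hit is non-specific; ratio is peak minus trough fluorescence over baseline after EC90 choline challenge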
An asterisk follows results filed as active; i = inactive; · = not tested or not shown. In the library only some 4.1% were active in any assay of this set; here they are far more common.

SMILES | MEKK2wt PB1 HTS | CHT allo act | CHT block | MEKK3 PB1 HTS | MEKK2 mut-MEK5 | SUMO Mot1 rescue | CHT inh conf | HEK293 MPD ctr
CN1C(N)=NC(=O)/C1=C\c1ccc(Br)cc1 | 101 | i | i | 99 | 8 | -1 | · | ·
CCCCn1c(NCc2ccc3c(c2)OCO3)nc2ccccc21 | 98 | i | -7.3* | 88 | 11 | 16 | 52%* | 3*
CC1(c2ccccc2)CC(C)(C)N2C(=O)C(=O)c3cccc1c32 (configuration not stated) | 98 | i | -5.3* | 92 | 2 | 168 | i | i
COc1ccccc1OCc1ccc(C(=O)N2N=C(C(F)F)CC2(O)C(F)F)o1 (configuration not stated) | · | i | -5.2* | · | · | 0 | i | i
COCCSc1ccccc1C(=O)NCc1ccco1 | 98 | i | i | 99 | 0 | -5 | · | ·
CC1(C)Cc2c(ccc3ccccc23)C(=O)N1 | 96 | i | i | 99 | 2 | 30 | · | ·
COc1cc(NC(=O)c2csc(-c3ccncc3)n2)cc(C(=O)Nc2cccc(C(F)(F)F)c2)c1 | 88 | i | -8.6* | 87 | 5 | 25 | 26%* | i
COc1ccc(CNC(=S)NC2CCCC2)cc1 | 101 | i | -15* | 92 | 7 | -1 | i | i
C=CCn1c(-c2cccs2)nc2ccccc21 | 101 | i | i | 100 | 4 | -1 | · | ·
COc1ccc(C2CC(=O)C=C(NNS(=O)(=O)c3ccc(C)cc3)C2)cc1 (configuration not stated) | 117 | i | i | 102 | 15 | -19 | · | ·
Cc1ccc2c(COC(=O)c3c(C)noc3C)cc(=O)oc2c1 | 106 | i | -5.9* | 105 | 0 | 2 | i | i
CCOC(=O)c1cnc2c(C(F)(F)F)cccc2c1N1CCN(C)CC1 | 100 | i | -10* | 100 | 13 | -4 | 30%* | 3.3*
Cc1cc(C)c(C(=O)COC(=O)C2CCN(c3ccc(C(F)(F)F)cn3)CC2)c(C)c1 | · | · | · | · | · | 18 | · | ·
COCCN1Cc2cccc(C(=O)NCc3ccccc3OC)c2C1=O | 109 | i | i | 102 | 3 | -23 | · | ·
Cc1ccc(-n2c(C)cc(C3=NNC(=NC4CC4)SC3)c2C)cc1C | 117 | i | -6.3* | 98 | 21 | -2 | i | i
COc1ccc(NC(=O)CSc2nnc(C)n2Cc2ccccc2)cc1 | 107 | i | i | 106 | 3 | -12 | · | ·
O=C(Nc1cccnc1)c1ccc(COc2ccccc2Br)o1 | 97 | i | -5.7* | 87 | 2 | 23 | 55%* | i
CCn1c(C)nnc1SCC(=O)NC1CCCC1 | 99 | i | i | 100 | 1 | 11 | · | ·
O=C(CCCNS(=O)(=O)c1cccs1)N1CCN(c2ccc(F)cc2)CC1 | 100 | i | i | 91 | 0 | -13 | · | ·
COc1ccc(C(=O)NC2CCc3ccccc32)cc1OC1CCN(C(C)C)CC1 (configuration not stated) | 104 | i | -9* | 99 | 5 | -9 | 16%* | i

Source: PubChem BioAssay
